Assay outcomes as filed in PubChem BioAssay.
MARV entry inh – Marburg virus entry inhibition; Marburg virus pseudotyped entry inhibition, cell reporter; Potency, µM (doses to about 37.8 µM), for inactives: at the highest dose activity change, negative = inhibition, hits mostly inhibitors; 1.8% of 300,000 active; AID 540276; calls by dose curve; tested in HEK293 cells; note: potency is the fitted concentration of half-maximal effect; % is set by controls: 0 for no effect and ±100 for the full control effect
AMA1-RON2 inh – disrupts binding of P. falciparum AMA1 to RON2; AlphaScreen AMA1-biotinylated RON2 peptide binding; 0.2% of 360,000 active; AID 720542; Potency, µM (doses to about 58.2 µM), for inactives: top-dose activity change, negative = inhibition, actives largely listed as inhibitors; active = well fitted inhibition curve with a large enough effect; inconclusive = small, poorly fitted or top-dose-only effect; inactive = no such curve, though single readings can be large or run the other way;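 note: potency is the fitted concentration of half-maximal effect; 0% = vehicle wells and -100% = peptide control; nearly all actives have a fitted effect of over 45% in size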
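AMA1 (3D7) with his tag at 25 nM final met compounds first, then biotinylated RON2 peptide at 25 nM; detection used donor plus acceptor beads, 10 µg/mL apiece, read by AlphaScreen after 30 min at room temperature.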
Shiga toxin inh – inhibitors of Shiga toxin in Vero cells; Vero cells, Shiga toxin protein synthesis inhibition reporter; inhibition, % at 38.7 µM; 9.2% of 290,000 active; in the data active = inhibition mostly above about 28%, no sharp cut-off; inactive = mostly below about 43%; note: 0% is about no effect
Cycloheximide cs – affects cycloheximide protein synthesis inhibition readout, counter-screen | cell reporter, cycloheximide protein synthesis inhibition counterscreen | max response, % | 12% of 300,000 active | AID 2314; in the data active = max response mostly above about 13%, no sharp cut-off; inactive = mostly below about 14%; note: read at 38.3 µM for the half of the compounds with a filed dose; 0% is about no effect
Lassa entry inh – Lassa virus entry inhibition. Lassa virus pseudotype entry inhibition, cell reporter. Potency, µM (doses to about 37.9 µM), for inactives: at the highest dose activity change, negative = inhibition, hits mostly inhibitors. 1.2% of 300,000 active. AID 540256; calls by dose curve; tested in HEK293 cells; note: potency is the fitted concentration of half-maximal effect; % is set by controls: 0 for no effect and ±100 for the full control effect; nearly all actives have a fitted effect of over 50% in size
The depositor's hits bear a star; ? = inconclusive; . = no result shown; [ ] = another dose, or the depositor's remark. The sample as a whole holds a higher share of hits than the screen did.

SMILES	MARV entry inh	AMA1-RON2 inh	Shiga toxin inh	Cycloheximide cs	Lassa entry inh
O=C(c1cc(-c2ccccc2O)on1)N1CCc2ccccc2C1	.	11%	51	25*	.
Oc1c(/C=N/c2ccccn2)sc2ccccc12	.	-3%	61*	40*	.
O=C(Nc1ccccc1Cl)c1csc(-c2cccnc2)n1	.	0%	41*	29*	.
N[C@@H](Cc1ccc(Oc2ccc(O)cc2)cc1)C(=O)O	-6%	.	.	.	.
O=C1CCCC(O)=C1C=NCc1ccccc1	17%[46.1 µM]	12%	20	4	7%
CCS(=O)(=O)CCSc1nc2c(cc1C#N)CCCC2	22%	7%	18	12*	3%
NC(=S)NN=C1Cc2cccc3cccc1c23	11%	53%	.	.	6%
N/C(=N\OC(=O)c1ccoc1)c1ccc(Br)cc1	.	12%	90*	74*	.
COc1ccccc1NS(=O)(=O)c1cc(C(=O)N2CCCC2)ccc1F	-10%	0%	.	.	10%
CCOC(=O)CNC(=O)c1ccc(C)cc1	3%[46.1 µM]	-4%	5	19	11%
CC1CC(O)C(C)CN1 (stereo not given)	?	-10%	-4	-2	-3%
CCCCNC(=O)c1cc2cc(OC)ccc2[nH]1	.	0%	23	14*	.
CCCCCC(=O)Nc1ccc(C(=O)CN2C(=O)NC3(CCCCCC3)C2=O)cc1	14%[46.1 µM]	-2%	.	.	-7%
COc1ccccc1-c1ccc(SCC(=O)NC2CCCCC2)nn1	-22%	7%	-4	-2	1%
O=C(NCCc1ccccc1)C(=O)N/N=C/c1ccc2c(c1)OCO2	-13%	36%	20	5	-21%
Cc1ccc(OC(=O)C2c3ccccc3Oc3ccccc32)cc1C	?	24%	10	5	18µM*
Cc1cccc(C)c1OCc1cc(C(=O)N2CCCC2c2nonc2C)no1 (stereo not given)	?	0%	18	41	?
COc1ccc(-n2nc3cc(C)c(NC(=O)c4ccc(-c5ccc(Br)cc5)o4)cc3n2)cc1	.	.	.	.	30%[46.1 µM]
COc1cc(C)ccc1OCCCCN1CC(C)OC(C)C1 (stereo not given)	?	?	-5	-1	2%
O=C(c1ccc2oc(CCCc3ccccc3)nc2c1)N1CCCCC1CO (stereo not given)	11%	28%	55*	38*	12%
CN(C)c1ccc(-c2noc(C3CCN(C(=O)Nc4ccc(Cl)cc4)CC3)n2)cc1	-1%[46.1 µM]	-17%	52*	16*	-16%[46.1 µM]
CCCCCCOc1ccc(CN2CCN(CC)CC2)cc1	?	-8%	140*	55*	?
COc1cccc([C@@H]2[C@@H](C)CC[C@@H]3C(=O)NC[C@H](O)CN32)c1	-11%[14.2 µM]	.	.	.	.
Cc1ccc(C)c(NC(=O)N2CCN(C(=O)c3nsc4ccccc34)CC2)c1	.	.	.	.	-7%[46.1 µM]
O=C(CSc1nccc(=O)[nH]1)NCc1ccc(Cl)cc1	.	8%	-8	-2	.
SMILES	MARV entry inh	AMA1-RON2 inh	Shiga toxin inh	Cycloheximide cs	Lassa entry inh
O=C(/C=C/c1cccc(Cl)c1Cl)OCC(=O)N1CCOCC1	8%	-3%	.	.	-1%[46.1 µM]
S=C(NCCCN1CCOCC1)N1CCN(c2nc(-c3ccc(Cl)cc3)cs2)CC1	?	-27%	5	-3	16µM*
Cc1cc(C)cc(NC(=O)c2ncn(-c3ccccc3)n2)c1	-29%[46.1 µM]	.	.	.	24%[46.1 µM]
COc1ccc(/C=C/C(=O)c2ccccc2O)cc1	?	-27%	106*	65*	2%
O=[N+]([O-])c1ccc(NC(=S)NCCc2ccc(Cl)cc2)cc1	?	3%	-7	5	?
CCCSc1ccc2nc(NC(=O)OC)[nH]c2c1	?	9%	141*	35*	2.1µM*
Cc1nn(CC(=O)NC(C)C(C)C)c(C)c1S(=O)(=O)N1CCCCC1 (stereo not given)	?	-16%	.	.	9%
CCCCCN(C(=O)CCC(=O)OCc1cccc(F)c1)c1c(N)n(CCCC)c(=O)[nH]c1=O	-6%	16%	.	.	-24%
COC(=O)CSc1nc2cc(C)ccc2cc1C#N	-5%	36%	108*	46*	-4%
COc1ccc2cc(OCC(=O)NNC(=O)Nc3ccc(C(C)=O)cc3)ccc2c1	?	29%	48	21*	5%[46.1 µM]
CCCn1nnnc1SCC(=O)c1ccc(NC(C)=O)cc1	-2%[46.1 µM]	1%	16	12	0%
COc1cc(C(=O)O/N=C(\N)c2ccc([N+](=O)[O-])cc2)cc(OC)c1OC	-4%	-6%	-5	-3	-23%
COc1cccc(C2/C(=C(/O)c3cnn(-c4ccccc4)c3C)C(=O)C(=O)N2CCN(C)C)c1OC (stereo not given)	1.1µM*	8%	-14	-2	-7%
CC(=NNc1nc2ccccc2o1)c1ncccn1	0.4µM*	-5%	.	.	0.89µM*
Cc1c(C(=O)NCCCN2CCCC2=O)oc2ccccc12	14%	-2%	72*	27*	-8%
Cc1ccc(N2CCN(/N=C/C=C/c3ccccc3)CC2)cc1	3%	-16%	-3	-3	?
Cc1ccc(S(=O)(=O)Nc2ccc(-c3nc4ccc(C)cc4s3)cc2)cc1	-19%	-5%	2	-3	4%
COc1ccc(CCNC(=S)Nc2cccc(C)c2)cc1	-1%	-6%	-11	12	17%
CC(C)(C)c1ccc(C(=O)CCC(=O)OCC(=O)NCCc2ccc(S(N)(=O)=O)cc2)cc1	?	-4%[11.6 µM]	.	.	-23%
Cc1cccc(N2C(=O)NC(=O)/C(=C\c3cnc(-c4ccccc4)nc3)C2=O)c1	?	14%	43	14*	18%
COC[C@H]1O[C@@H]2O[C@@H]1[C@@H](C=Cc1ccccc1)C[C@H]2C	5%[14.2 µM]	.	.	.	.
CC(C)(C)c1ccc(NC(=O)CSc2nnc(-c3n[nH]c4ccccc34)o2)cc1	?	16%[2.32 µM]	37*	26	1%
O=C(Nc1ccc2nccnc2c1)Nc1ccccc1Cl	?	-12%	62*	32*	-1%[46.1 µM]
COc1cccc2cc(C(C)N(CCCN3CCOCC3)C(=S)Nc3cccc(C)c3)oc12 (stereo not given)	10µM*	7%	-10	1	?
CC(C)(C)c1csc(NC(=O)C2=COCCO2)n1	27%[46.1 µM]	5%	.	.	-26%
SMILES	MARV entry inh	AMA1-RON2 inh	Shiga toxin inh	Cycloheximide cs	Lassa entry inh
CCOc1ccccc1CNC(=O)c1cnc2sc(N3CCOCC3)nn2c1=O	.	.	.	.	18%[46.1 µM]
CCOc1ccc(/C=N/Nc2cc(C)nc(N3CCOCC3)n2)cc1	16%[46.1 µM]	-17%	35	-2	?
CCc1ccc(N2CC(C)Cn3c2nc2c3c(=O)n(CC(=O)O)c(=O)n2C)cc1 (stereo not given)	-5%[46.1 µM]	.	.	.	-1%[46.1 µM]
CC(NC(=O)c1sc2ncccc2c1-n1cccc1)c1ccccc1 (stereo not given)	.	.	.	.	6%[46.1 µM]
S=P(N1CCCCCC1)(N1CC1)N1CC1	7.1µM*	21%	.	.	?
O=C(/C=C/c1ccccc1)c1cc(Br)ccc(=O)c1O	20µM*	-15%	23	-2	?
